Experimental data published in the supplement of paper PMC10981050.
Where “and” joins values, the source holds several entries; their conditions need not be identical. Equal values may be shown once. Where a name gives a salt, the structure may show the parent alone.

Assays:
Experiment in all cases: cell viability relative to vehicle control; higher = less cytotoxic
Conditions in all cases: 10 µM
K562 = tested on: K562
Summary of the method: (§1)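 After removal of identity-inconsistent compounds, the Selleck bioactive, kinase and epigenetic probe libraries were screened on CRISPR-edited mutant clones and isogenic wild-type clones of four leukaemia lines. Plates were 384-well, each well holding 2000 cells in 50 µL medium and receiving a single 10 µM acoustically dispensed dose. CellTiter-Glo luminescence was read 48 h later, after the supernatant was taken off. Genedata Screener was used to express viability as percent of the on-plate vehicle control.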

MARIMO = tested on: MARIMO
Summary of the method: as §1

MOLM14 = tested on: MOLM14
Summary of the method: as §1

OCI-AML2 = tested on: OCI-AML2
Summary of the method: as §1

| SMILES | cell viability (K562; SRSF2 genotype: SRSF2 P95H/wt) | cell viability (K562; SRSF2 genotype: SRSF2 wt/wt) | cell viability (MARIMO; SRSF2 genotype: SRSF2 P95H/wt) | cell viability (MARIMO; SRSF2 genotype: SRSF2 wt/wt) | cell viability (MOLM14; SRSF2 genotype: SRSF2 P95H/wt) | cell viability (MOLM14; SRSF2 genotype: SRSF2 wt/wt) | cell viability (OCI-AML2; SRSF2 genotype: P95H/wt) | cell viability (OCI-AML2; SRSF2 genotype: wt/wt) |
| --- | --- | --- | --- | --- | --- | --- | --- | --- |
| CO[C@H]1/C=C\C=C(/C)C(=O)NC2=CC(=O)C(NCCN(C)C)=C(C[C@@H](C)C[C@H](OC)[C@H](O)[C@@H](C)/C=C(\C)[C@@H]1OC(N)=O)C2=O [17-DMAG HCl (Alvespimycin)] | 14% and 15.5% | 24% | 28.1% | 22.5% | 0.45% | 0.4% | 3.25% | 12% |
| CO[C@@H]1[C@H](OC(=O)/C=C/C=C/C=C/C=C/C(=O)O)CC[C@]2(CO2)[C@H]1[C@@]1(C)O[C@@H]1CC=C(C)C [Fumagillin] | 77.1% and 77.5% | 72.3% | 51.5% | 69.4% | 50.9% | 50.5% | 72.4% | 63% |
| COc1cc2nc(N(C)CCCNC(=O)C3CCCO3)nc(N)c2cc1OC (stereo not drawn) [Alfuzosin hydrochloride (Uroxatral)] | 97% and 98.6% | 95.3% | 91.3% | 98.1% | 96.7% | 97.5% | 90.7% | 103% |
| COc1cc2c(cc1OC)CN(C(=O)/C=C/c1c(-c3ccccc3)n(C)c3ncccc13)CC2 | 63.9% and 81.1% | 71.3% | 69.1% | 70.5% | 47.7% | 44.2% | 51.6% | 49% |
| COc1cc(O)c2c(=O)c(O[C@@H]3O[C@H](CO)[C@@H](O)[C@H](O)[C@H]3O)c(-c3ccc(O[C@@H]4O[C@H](CO)[C@@H](O)[C@H](O)[C@H]4O)cc3)oc2c1 [Complanatuside] | 105% and 101% | 106% | 108% | 104% | 108% | 106% | 107% | 96.2% |
| Clc1cccc(CN=C2Nc3ccccc3NC23CCNCC3)c1 [Liproxstatin-1] | 68.8% and 75.6% | 70% | 73% | 70.1% | 68.9% | 80.1% | 93.5% | 71.5% |
| Cc1cc(C)n(C)n1 [1,3,5-Trimethylpyrazole] | 110% and 105% | 115% | 113% | 109% | 97.9% | 110% | 104% | 104% |
| COC(=O)N[C@H](C(=O)N1CCC[C@H]1C(=O)Nc1ccc([C@@H]2CC[C@@H](c3ccc(NC(=O)[C@@H]4CCCN4C(=O)[C@@H](NC(=O)OC)C(C)C)cc3)N2c2ccc(C(C)(C)C)cc2)cc1)C(C)C [Ombitasvir(ABT-267)] | 83.3% and 81.3% | 91% | 89.8% | 96.3% | 91.9% | 92.5% | 112% | 99.6% |
| CO/N=C(\C(=O)N[C@@H]1C(=O)N2C(C(=O)[O-])=C(C[n+]3cccc4c3CCC4)CS[C@H]12)c1csc(N)n1 [Cefpirome sulfate] | 100% and 107% | 106% | 94.2% | 108% | 103% | 103% | 101% | 104% |
| COc1cc(C(=O)N2CCC(N3CCN(C)CC3)CC2)ccc1Nc1ncc2c(n1)N(C)c1ccccc1C(=O)N2C | 49.8% and 57.1% | 61.2% | 26.9% | 31.8% | 16.3% | 20.6% | 10.9% | 21.2% |
| CC(C)CC(=O)Nc1n[nH]c2c1CN(C(=O)C1CCN(C)CC1)C2(C)C | 37.5% and 39.7% | 38.4% | 15.8% | 6.67% | 2.48% | 1.14% | 8.45% | 17.8% |
| O=C(NC1CCN(CCCCC2(C(=O)NCC(F)(F)F)c3ccccc3-c3ccccc32)CC1)c1ccccc1-c1ccc(C(F)(F)F)cc1 [Lomitapide] | 0.51% and 0.47% | 0.4% | 0.42% | 0.43% | 0.37% | 0.37% | 0.35% | 0.46% |
| C#CC1(O)CC[C@H]2[C@@H]3CCC4=CC(=O)CC[C@@H]4[C@H]3CC[C@@]21CC (stereo partly drawn) [Norgestrel] | 100% | 97.1% | 95.6% | 103% | 98.2% | 108% | 122% | 114% |
| Cc1cccc(C)c1NC(=O)c1cc(S(N)(=O)=O)c(Cl)cc1O [Xipamide] | 101% and 94.8% | 104% | 103% | 113% | 101% | 107% | 97.5% | 106% |
| C=C1C[C@@]23CC[C@H]4[C@@](C)(CCC[C@@]4(C)C(=O)O[C@@H]4O[C@H](CO)[C@@H](O)[C@H](O)[C@H]4O)[C@@H]2CC[C@]1(O[C@@H]1O[C@H](CO)[C@@H](O)[C@H](O[C@@H]2O[C@H](CO)[C@@H](O)[C@H](O)[C@H]2O)[C@H]1O[C@@H]1O[C@H](CO)[C@@H](O)[C@H](O)[C@H]1O)C3 [Rebaudioside A] | 95.1% and 100% | 102% | 98.8% | 106% | 105% | 102% | 104% | 105% |
| CCCCCC1=C(C)CCC1=O [Dihydrojasmone] | 105% | 108% | 101% | 106% | 107% | 105% | 106% | 115% |
| CN(C)/N=N/c1[nH]cnc1C(N)=O [Dacarbazine (DTIC-Dome)] | 117% and 112% | 110% | 108% | 107% | 97.6% | 108% | 107% | 112% |
| COC(=O)N[C@H](C(=O)N1CCC[C@H]1c1ncc(-c2ccc(-c3ccc(-c4cnc([C@@H]5CCCN5C(=O)[C@@H](NC(=O)OC)C(C)C)[nH]4)cc3)cc2)[nH]1)C(C)C | 93.2% and 92% | 89.7% | 72.4% | 83.9% | 78.2% | 88.5% | 84.6% | 84.3% |

| SMILES | cell viability (K562; SRSF2 genotype: SRSF2 P95H/wt) | cell viability (K562; SRSF2 genotype: SRSF2 wt/wt) | cell viability (MARIMO; SRSF2 genotype: SRSF2 P95H/wt) | cell viability (MARIMO; SRSF2 genotype: SRSF2 wt/wt) | cell viability (MOLM14; SRSF2 genotype: SRSF2 P95H/wt) | cell viability (MOLM14; SRSF2 genotype: SRSF2 wt/wt) | cell viability (OCI-AML2; SRSF2 genotype: P95H/wt) | cell viability (OCI-AML2; SRSF2 genotype: wt/wt) |
| --- | --- | --- | --- | --- | --- | --- | --- | --- |
| CCc1ccc(/C=C2/SC(=S)NC2=O)cc1 | 106% and 101% | 102% | 100% | 108% | 105% | 104% | 91% | 91.2% |
| Nc1nc2cc(-c3ccc4ncc(C(=O)N5CCOCC5)n4c3)ccc2o1 [Serabelisib (INK-1117,MLN-1117,TAK-117)] | 92.2% and 98.4% | 84.2% | 64.5% | 72.4% | 57.7% | 65.2% | 53% | 65.4% |
| COC(=O)C1=C(C)NC(C)=C(C(=O)OC)C1c1ccccc1[N+](=O)[O-] [Nifedipine (Adalat)] | 76.5% and 90.2% | 80.8% | 57.5% | 51.7% | 49.3% | 49.5% | 29.4% | 48.4% |
| Nc1ccc(/C=C/C(=O)NCc2cc3cc(-c4ccc(C(=O)N5CCC(F)(F)CC5)cc4)cc(-c4ccc(F)cc4)c3o2)cn1 | 19.8% and 14.3% | 19.1% | 10% | 13.1% | 4.36% | 1.09% | 4.54% | 4.59% |
| CN(Cc1cc(Br)cc(Br)c1N)C1CCCCC1 [Bromhexine HCl] | 96.8% and 96.7% | 92.8% | 86.6% | 99.2% | 96.7% | 99.4% | 92.2% | 98.7% |
| Nc1c2c(nc3ccccc13)CCCC2 [tacrine hydrochlorid] | 101% and 110% | 112% | 100% | 113% | 103% | 105% | 122% | 94.5% |
| N#Cc1ccc([C@H]2CCc3cncn32)c(F)c1 | 103% and 100% | 88.2% | 100% | 113% | 99.5% | 101% | 95.9% | 94.6% |
| O.O=C([O-])c1ncccc1O.O=C([O-])c1ncccc1[O-].[H+].[O]=[V][OH] [VO-Ohpic trihydrate] | 100% and 92.1% | 95.5% | 106% | 102% | 122% | 110% | 121% | 119% |
| OC[C@@H](O)[C@@H](O)[C@H](O)[C@@H](O)CO [Sorbitol (Glucitol)] | 101% and 105% | 102% | 103% | 102% | 97.3% | 104% | 101% | 100% |
| CC(CN(C)C)Oc1nc(Nc2cc3cccc(Cl)c3cn2)cnc1C#N (stereo not drawn) | 50.7% and 62.5% | 44.9% | 62.2% | 56.3% | 15.7% | 8.7% | 17% | 18.5% |
| Cc1ccnc2c1NC(=O)c1cccnc1N2C1CC1 [Nevirapine (Viramune)] | 101% and 89.6% | 95.5% | 93.3% | 99.3% | 89.9% | 0.15% | 91.6% | 104% |
| C[n+]1ccccc1C=NO [Pralidoxime Iodide] | 106% and 98.4% | 111% | 101% | 105% | 99.2% | 106% | 105% | 118% |
| O=C(CCCCCCC(=O)Nc1ccccc1)NO [Vorinostat (SAHA, MK0683)] | 1.62% and 17.9% | 10.1% | 4.92% | 8.5% | 0.83% | 0.28% | 1.15% | 4.64% |
| CC1(C)CCC2(C(=O)O)C(O)CC3(C)C(=CCC4C5(C)CC(O)C(O)C(C)(CO)C5CCC43C)C2C1 (stereo not drawn) [Polygalacic acid] | 103% and 102% | 103% | 101% | 98.5% | 109% | 100% | 104% | 94.9% |
| CCCCOc1ccc(C(=O)CCN2CCCCC2)cc1 [Dyclonine hydrochloride] | 80.7% and 80.8% | 80.6% | 77.8% | 68.7% | 49.2% | 76.4% | 64.5% | 64.2% |
| COc1ccc(-c2ccc3cc(C(=O)O)ccc3c2)cc1C12CC3CC(CC(C3)C1)C2 [Adapalene] | 93.7% and 97.8% | 88.2% | 45.3% | 26.6% | 56.9% | 23.9% | 31.2% | 38.6% |
| CCN(CCO)CCCOc1ccc2c(Nc3cc(CC(=O)Nc4cccc(F)c4)[nH]n3)ncnc2c1 [Barasertib (AZD1152-HQPA)] | 70.7% and 93.2% | 81% | 73.2% | 68.2% | 13.9% | 7.61% | 29.1% | 36.6% |
| C=C1CC[C@H]2C(=C)CC[C@H]3C(=C)C(=O)O[C@@H]3[C@@H]12 [Dehydrocostus Lactone] | 25.2% and 23.9% | 30.8% | 13.7% | 16.1% | 8.31% | 11.1% | 3.84% | 6.64% |
